Screens deposited in PubChem by National Center for Advancing Translational Sciences (NCATS).
In the library only some 3.1% were active in any assay of this set; here they are far more common.
p53null 39C tox – qHTS Screen for Compounds that Selectively Target Cancer Cells with p53 Mutations: Cytotoxicity of p53 Null Cells at the Nonpermissive Temperature. H1299 p53-null (neo) cells, 39C, ATPlite viability, 24 h. Potency, µM (titrated, usually from 46.1 µM), usual class: cytotoxic. 55,000 tested, 0.97% active. AID 904, 2007; further: nearly all actives have a fitted effect of over 50% in size
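Luminescent ATP signal reported cell survival after H1299 lines (neo, p53 null; or p53 A138V) received up to 46 uM compound and 24 hr incubation at 39C.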
S16 viability – Cell viability qHTS assay in S16 Pmp22-F2sN cells | S16 Pmp22-F2sN Schwann cells viability, CellTiter-Glo, 24 h | Potency, µM (top dose mostly 57.5 µM), usual class: cytotoxic | 43,000 tested, 0.48% active; further: nearly all actives have a fitted effect of over 65% in size
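Luminescence from CellTiter-Glo, read by CCD camera after a 15 min room-temperature incubation, served as the viability signal. Reporter Schwann cells (S16 Pmp22-F2sN) had been treated with pin-transferred compounds for 24 h at 37C.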
p53null 32C kill – qHTS Screen for Compounds that Selectively Target Cancer Cells with p53 Mutations: Cytotoxicity of p53 Null Cells at the Permissive Temperature; H1299-neo p53 null cells, ATP luminescence, 24 h, 32C; Potency, µM (doses to about 46.1 µM), hits mostly cytotoxic; 55,000 tested, 0.62% active; AID 903, 2007; further: nearly all actives have a fitted effect of over 55% in size
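ATP-content luminescence in p53-null H1299-neo cells after 24 h compound exposure (up to 46 uM) at 32C permissive temperature; 0% and 100% killing set by DMSO and 100 uM tamoxifen; Hill-equation AC50.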
mTORC1 inh – Acumen qHTS Assay for Inhibitors of the mTORC1 Signaling Pathway in MEF (Tsc2-/-, p53-/-) Cells: Sytravon. Tsc2-/- p53-/- MEF, phospho-rpS6 immunofluorescence/PI, 24 h. Potency, µM (top dose mostly 38.3 µM), hits mostly inhibitors. 44,000 tested, 0.78% active. AID 493208, 2011; further: nearly all actives have a fitted effect of over 50% in size
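Immunofluorescence of rpS6 phosphorylation in Tsc2-/-, p53-/- MEFs after 24 h compound exposure, normalized to propidium iodide signal. Activity is expressed as % positive cells, thresholded with 7.5 nM rapamycin.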
OvCa metastasis – Primary qHTS assay for Inhibitors of ovarian cancer metastasis using an organotypic tumor microenvironment (TME) model; SKOV3ip1-GFP adhesion/invasion on 3D omental model, fluorescence; Potency, µM (doses to about 45.8 µM), most hits filed as inhibitors; 46,000 tested, 0.1% active; AID 1963576, 2024; further: nearly all actives have a fitted effect of over 65% in size
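A 3D layer of primary human omental fibroblasts, mesothelial cells, fibronectin and collagen I, grown 48 hr, received SKOV3ip1-GFP cells in serum-free medium plus compounds at 0.36-46 umol/L. After 2 hr RT and 16 hr 37 C, fixed adherent GFP cells were counted; normalized to DMSO and tomatine.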
PMP22 txn prim – Cell-based coincidence reporter assay to measure PMP22 gene transcription in S16 Pmp22-F2sN cells - Primary screen; S16 Pmp22-F2sN Schwann cells (luciferase reporters placed in the Pmp22 gene), FLuc/NLuc coincidence luminescence, 24 h; Potency, µM (top dose mostly 57.5 µM), hits mostly inhibitors; 43,000 tested, 2% active; active means clear falling dose curves in both reporters; inconclusive means both reporters move, but less clearly or upward; inactive means either reporter flat; the % is the NLuc reporter signal
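S16(c9) Schwann cells with FLuc/NLuc coincidence reporter in the Pmp22 3' UTR; compounds pin-transferred, 24 h at 37C. Dual-luciferase read: FLuc first, then NLuc after Stop&Glo, each 10 min at room temperature.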
A number is an active result; – = inactive; ? = inconclusive; · = no result given. Unless noted, the call rests on the fitted dose curve; in most records, active means well fitted curve in the direction sought with a large enough effect; inconclusive means small, poorly fitted or top-dose-only effect, or another doubt; inactive means no such curve, though single readings can be large; an effect the other way counts as inactive or inconclusive.

SMILES	p53null 39C tox	S16 viability	p53null 32C kill	mTORC1 inh	OvCa metastasis	PMP22 txn prim
COc1ccc(C(=O)c2oc3ccccc3c2NC(=O)c2ccc(F)cc2)cc1	–	–	–	–	–	–
CC(C)(O)CCc1ccc(OCc2cc(-c3cccc(OC(F)F)c3)c3ncccc3c2)cc1	·	·	·	·	–	·
COc1ccc(-n2ncc3c(N4CCCCC4)ncnc32)cc1	3.98µM	·	2.51µM	·	·	·
Nc1cccc(S(=O)(=O)N2CCCN(S(=O)(=O)c3ccc4c(c3)OCCO4)CC2)c1	·	·	·	·	–	·
CCN1CCN(CC(=O)Nc2ccc(-c3cccc4c(=O)cc(N5CCOCC5)oc34)c3sc4ccccc4c23)CC1	·	·	·	·	–	·
CCN1CCOC(=O)C1CC(=O)Nc1ccc(C(C)=O)cc1 (configuration not stated)	·	–	·	?	–	?
O=c1c2cc3c(cc2nc2sc(Nc4ccccc4)nn12)OCO3	6.31µM	–	10µM	–	–	–
Cc1ccc(C(=O)CC2(O)C(=O)N(Cc3ccccc3)c3ccccc32)c(C)c1 (configuration not stated)	–	?	–	18µM	–	–
CCC(C(=O)NCCc1ccc(OC)c(OC)c1OC)n1nc(C)c2sc3ccccc3c2c1=O (configuration not stated)	–	?	–	–	–	?
CCC(CC)[C@H](NC(C)=O)[C@@H]1[C@H](O)[C@@H](C(=O)O)C[C@@H]1N=C(N)N	·	·	·	·	–	·
C=C1C(=O)[C@@]23C(CC[C@@H]1[C@H]2O)[C@@]12CO[C@]3(O)[C@@H](O)[C@@H]1C(C)(C)CC[C@@H]2O (some centres not stated)	·	·	·	·	18.7µM	·
COc1ccc2[nH]cc(CCNC(=O)Nc3cc(C)cc(C)c3)c2c1	20µM	–	–	–	–	–
CO[C@H]1C=CC=C(C)C(=O)NC2=CC(=O)C(NCCN(C)C)=C(C[C@@H](C)C[C@H](OC)[C@@H](O)[C@@H](C)C=C(C)[C@@H]1OC(N)=O)C2=O	·	·	·	·	–	·
COc1ccc(N2CCN(c3ncnc4c3cnn4C)CC2)cc1	–	–	–	–	–	?
c1ccc(CSc2ccc(-c3ccco3)nn2)cc1	?	·	11.2µM	·	·	·
CCOC(=O)N1CCN(Cc2nc3cc(NC(=O)c4ccc(OC)cc4)ccc3n2C(C)C)CC1	–	–	–	?	–	?
Cc1ccc(S(=O)(=O)c2nnn3c2nc(NC2CCCCC2)c2sccc23)cc1C	–	?	–	7.4µM	–	?
CN1C(=O)c2ccccc2Sc2ccc(NC(=O)c3ccc(C(F)(F)F)cc3)cc21	–	–	–	–	–	11µM
N#CC(=C(N)Sc1ccc(N)cc1)c1ccccc1C(F)(F)F	·	·	·	·	–	·
CC1(C)CC(=O)c2c(C(F)(F)F)nn(-c3ccc(C(N)=O)c(NC4CCC(OC(=O)CN)CC4)c3)c2C1 (configuration not stated)	·	·	·	·	–	·
CCOC(=O)COc1ccc(F)cc1C(=O)c1ccn2nc(-c3ccc(C)cc3)cc2n1	·	?	·	–	–	–
C/C(=N\Nc1nc2ccccc2[nH]1)c1cc2ccccc2o1	?	·	10µM	·	·	·
CCC1=Nc2cc(C(=O)NC3CCCC3)ccc2Sc2ccc(Cl)cc21	–	?	–	?	–	8.43µM
CN(C)CCC=C1c2ccccc2COc2ccc(CC(=O)O)cc21	·	·	·	·	–	·
NC1(Cc2ccc(Cl)cc2)CCN(c2ncnc3[nH]ccc23)CC1	·	·	·	·	–	·
SMILES	p53null 39C tox	S16 viability	p53null 32C kill	mTORC1 inh	OvCa metastasis	PMP22 txn prim
CN1CCc2c(sc3c2C(=O)NC(c2ccc(C(C)(C)C)cc2)N3)C1 (configuration not stated)	–	14µM	–	–	–	?
CCc1ccc(-n2c(=O)c3c4c(sc3n(CC(=O)c3ccc(F)cc3)c2=O)CCC4)cc1	–	–	–	5.21µM	–	?
CCN1CCOC(=O)C1CC(=O)Nc1ccccc1C(F)(F)F (configuration not stated)	·	–	·	?	–	?
CCOC(=O)c1[nH]c2ccccc2c1NC(=O)c1ccccc1OC	16µM	?	–	–	?	?
O=C(C=Cc1ccc(CN(CCO)CCc2c[nH]c3ccccc23)cc1)NO	·	·	·	·	–	·
O=C1CC(c2nc3ccccc3n2CCC2CCCCC2)CN1c1ccccc1Cl (configuration not stated)	15.8µM	–	?	–	–	–
COc1ccc(S(=O)(=O)Nc2cccc(-c3ccc(N4CCCC4)nn3)c2)cc1OC	–	·	–	–	–	·
COc1ccc(S(=O)(=O)Nc2cccc(-c3ccc(N4CCC(C)CC4)nn3)c2)c(OC)c1	12.6µM	·	12.6µM	–	–	·
Cc1ccc(-c2cnc(C3CC3)o2)cc1S(=O)(=O)Nc1cccc(C#N)c1	–	?	–	–	–	?
CC(C)CN(c1ccccc1)S(=O)(=O)c1nnc(NC(=O)c2ccco2)s1	2µM	–	?	–	–	–
COc1ccc(Nc2nc(N)c3cc(OC)c(OC)cc3n2)cc1	?	?	?	18.5µM	?	?
O=S(=O)(NCC(c1cccs1)S(=O)(=O)c1ccccc1)c1ccccc1 (configuration not stated)	–	10µM	–	?	–	15µM
Cc1ccc(O)c(NC(=O)c2cc(-c3ccccc3O)no2)c1	–	–	–	?	–	–
CCOC(=O)N1CCN([N+]([O-])=NOc2ccc([N+](=O)[O-])cc2C#N)CC1	·	·	·	·	–	·
CCn1c(=O)c(C(=O)Nc2ccc(C(C)=O)cc2)nc2ccccc21	10µM	–	10µM	–	–	–
COc1ccc(Nc2nc3c(S(=O)(=O)c4ccccc4)nnn3c3ccsc23)cc1OC	–	–	–	–	–	–
Cc1oc2ccc(O)c(CN(C)Cc3ccccc3)c2c1C(=O)Nc1cccc(C(F)(F)F)c1	22µM	?	–	?	–	?
